Source: PubChem
BAZ2B inh: inhibitors of human BAZ2B bromodomain | AlphaScreen BAZ2B-H3K14Ac peptide displacement | Potency, µM (highest dose often 114 µM), without a hit: at the highest dose activity change, negative = inhibition, most hits filed as inhibitors | actives 4.4% (n = 360,000) | AID 504333; note: potency is the fitted concentration of half-maximal effect; % is set by controls: 0 for no effect and ±100 for the full control effect; nearly all actives have a fitted effect of over 60% in size
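Multi-concentration screen (max 110 uM) measuring displacement of acetylated histone H3 peptide from BAZ2B by AlphaScreen, using 50 nM protein, 50 nM peptide and 10 ug/mL streptavidin donor plus Ni-chelate acceptor beads.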
JMJD2A Tudor: inhibitors of human JMJD2A Tudor domain. AlphaScreen JMJD2A-Tudor / H3K4me3 peptide binding. Potency, µM (series often up to 114 µM), for the others: top-dose activity change, negative = inhibition, usual class: inhibitors. actives 4.4% (n = 390,000); note: potency is the fitted concentration of half-maximal effect; % is set by controls: 0 for no effect and ±100 for the full control effect; nearly all actives have a fitted effect of over 50% in size
Target sequence (O75164 whole entry, looked up, the tested form may be a part): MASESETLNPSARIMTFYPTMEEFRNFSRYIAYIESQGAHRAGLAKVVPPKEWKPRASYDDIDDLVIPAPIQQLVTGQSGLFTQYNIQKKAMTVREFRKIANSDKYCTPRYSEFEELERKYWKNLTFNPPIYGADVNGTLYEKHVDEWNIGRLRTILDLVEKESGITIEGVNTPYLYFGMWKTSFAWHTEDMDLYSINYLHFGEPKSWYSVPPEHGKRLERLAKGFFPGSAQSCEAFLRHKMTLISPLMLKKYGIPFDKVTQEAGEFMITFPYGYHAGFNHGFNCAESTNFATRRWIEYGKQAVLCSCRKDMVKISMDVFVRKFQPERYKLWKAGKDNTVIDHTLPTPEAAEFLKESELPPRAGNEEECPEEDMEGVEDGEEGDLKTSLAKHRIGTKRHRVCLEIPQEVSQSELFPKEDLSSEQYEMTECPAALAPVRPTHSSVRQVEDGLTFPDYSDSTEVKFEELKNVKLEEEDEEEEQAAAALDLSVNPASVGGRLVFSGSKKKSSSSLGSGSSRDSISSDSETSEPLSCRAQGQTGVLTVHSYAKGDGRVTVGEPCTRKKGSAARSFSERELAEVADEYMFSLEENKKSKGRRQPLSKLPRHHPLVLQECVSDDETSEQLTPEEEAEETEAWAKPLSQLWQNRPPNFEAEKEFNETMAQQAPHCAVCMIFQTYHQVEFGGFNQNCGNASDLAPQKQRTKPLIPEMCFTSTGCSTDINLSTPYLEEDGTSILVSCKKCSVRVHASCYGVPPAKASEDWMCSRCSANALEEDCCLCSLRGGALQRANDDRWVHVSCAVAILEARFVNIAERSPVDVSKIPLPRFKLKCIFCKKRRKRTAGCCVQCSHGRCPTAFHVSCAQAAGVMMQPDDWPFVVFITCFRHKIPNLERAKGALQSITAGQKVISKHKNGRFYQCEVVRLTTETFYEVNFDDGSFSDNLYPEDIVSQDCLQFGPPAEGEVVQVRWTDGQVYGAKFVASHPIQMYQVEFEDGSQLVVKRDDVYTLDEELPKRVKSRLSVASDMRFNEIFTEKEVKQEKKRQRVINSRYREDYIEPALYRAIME
G9a inh: inhibitors of human histone lysine methyltransferase G9a; Q96KQ7; G9a H3K9 monomethylation, AlphaScreen, 2 h; Potency, µM (titrated, usually from 102 µM), inactives show top-dose activity, negative = inhibition, hits mostly inhibitors; actives 8.8% (n = 350,000); AID 504332; note: potency is the fitted concentration of half-maximal effect; % is set by controls: 0 for no effect and ±100 for the full control effect; nearly all actives have a fitted effect of over 75% in size
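AlphaScreen detection with an anti-monomethyl H3K9 antibody quantified product after a 2 h room-temperature reaction containing 500 nM biotinylated H3K9 peptide, 20 µM SAM and 20 nM enzyme, which had been preincubated 15 min with compound.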
PI5P4Ka inh: PI5P4K alpha (human) kinase inhibition; actives 1.2% (n = 330,000); max response, %; PI5P4Kalpha enzyme, ADP-Glo luminescence, 60 min; stronger effect = lower value; P48426; active = max response of -50% or lower; inconclusive = between -30% and -50%; inactive = -30% or higher; note: value at the top dose of about 77 µM; % is set by controls: 0 for no effect and ±100 for the full control effect
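Compounds were pin-transferred onto PI5P4Kalpha and substrate in HEPES pH 7.4 buffer with EGTA, CHAPS and 5% DMSO. ATP (5 microM final) started the reaction, which ran 60 minutes at room temperature before ADP-Glo detection.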
PLK1 PBD block: PLK1 (human) polo-box domain binding inhibition | Plk1 PBD binding of FITC phosphopeptide, fluorescence polarization | Potency, µM, for the others: max response, negative = inhibition, usual class: inhibitors | actives 2.8% (n = 360,000); note: potency is the fitted concentration of half-maximal effect; series mostly up to about 57 µM; % is set by controls: 0 for no effect and ±100 for the full control effect; nearly all actives have a fitted effect of over 65% in size
HP1b chromo inh: blocks HP1-beta chromodomain binding to methylated histone tails | P83916 | AlphaScreen HP1-beta / biotin-H3K9me3 peptide binding | Potency, µM (highest dose often 114 µM), without a hit: top-dose activity change, negative = inhibition, most hits filed as inhibitors | actives 0.56% (n = 390,000) | AID 540317; note: potency is the fitted concentration of half-maximal effect; nearly all actives have a fitted effect of over 70% in size
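Compound inhibition of the preformed complex between 50 nM HP1-beta and 50 nM biotinylated H3K9me3 peptide was read by AlphaScreen. Buffer was PBS pH 7.4 with 0.01% Tween-20. Incubations ran 30 min at room temperature, with 10 ug/mL donor/acceptor beads.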
* = called active by the depositor; ? = inconclusive; . = no result given; [ ] = remark or other dose. Hits are enriched below; roughly 12% of the tested compounds scored in any of these assays. Unless noted, calls come from the whole dose curve; as a rule, active = well fitted curve in the direction sought with a large enough effect; inconclusive = small, poorly fitted or top-dose-only effect, or another doubt; inactive = no such curve, though single readings can be large; an effect the other way counts as inactive or inconclusive.

SMILES | BAZ2B inh | JMJD2A Tudor | G9a inh | PI5P4Ka inh | PLK1 PBD block | HP1b chromo inh
COc1ccccc1N1CCN(C2CCN(C(=O)c3ccc(F)cc3)CC2)CC1 | -5.3% | -5.0%[57.1 µM] | 10.8%[59 µM] | -4.2 | -9.3% | 20.6%
CCOC(=O)CSc1nc(C)c2cc(C)c(C)cc2n1 | 4.4% | 16.6% | ? | 2.3 | -21.7% | 57.2%
Oc1c(Br)cc(C=Nc2ccc3nc(-c4ccccc4)[nH]c3c2)c(O)c1Br | 39.8µM* | ? | 28.2µM* | -70.9* | -30.0% | -16.3%
Cc1cccc(NC(=O)/C(C#N)=C\c2cn(CC(=O)O)c3ccccc23)c1 | ? | -7.0% | 39.8µM* | 7.2 | -4.4% | 31.0%
S=c1[nH]nc(CSc2nc3ccccc3s2)n1C1CCCCC1 | ? | ? | 10µM* | -11.4 | -22.2% | -20.2%
CCCOC(=O)CSc1nnc2ccc3ccccc3n12 | -17.0% | ? | -29.2%[59 µM] | . | . | 56.9%
Cc1[nH]c2ccccc2c1NC(=O)CN1CCN(c2cccc(C(F)(F)F)c2)CC1 | 50.1µM* | ? | ? | -0.6 | -2.7% | -26.2%
CCN(CC)c1ccc(NC(=O)CCS(=O)(=O)c2ccc(Br)cc2)c(C)c1 | 11.2µM* | 11.2µM* | 10µM* | -9.2 | 26.7µM* | 12.6µM*
Cc1cc(C(=O)COC(=O)CC2Sc3ccccc3NC2=O)c(C)n1-c1ccccc1 (configuration not stated) | -36.0% | ? | ? | -27.1 | -5.6% | -13.4%
COc1ccc(CC(=O)N2CCc3cc(OC)c(OC)cc3C2COc2ccc3c(C)cc(=O)oc3c2)cc1OC (configuration not stated) | 3.6% | -22.2% | 10.0%[59 µM] | . | . | 3.4%
Cc1cccc(-n2c(CNC(=O)c3ccc(S(=O)(=O)N4CCCC4)cc3)n[nH]c2=S)c1 | -3.6% | 10µM* | 0.708µM* | . | -5.7% | 14.1%
COc1ccc(C(=O)NC(=S)Nc2cccnc2)cc1Cl | -2.6% | ? | 50.1µM* | -17.2 | -6.8% | 6.1%
Cc1cc(C)n(/N=C/c2cc([N+](=O)[O-])ccc2O)c(=O)c1 | 50.1µM* | ? | ? | -21.1 | -1.4% | 17.2%
O=C1C(=O)N(CCN2CCOCC2)C(c2ccccc2)/C1=C(\O)c1ccc2c(c1)OCCO2 (configuration not stated) | -15.0% | ? | ? | -18.0 | -1.3% | 9.2%
Cc1c(C(=O)N(C)C)sc2c1c(=O)n(-c1ccc(Cl)c(Cl)c1)c(=O)n2CC(=O)N1CCCCC1C (configuration not stated) | -11.0% | -22.3% | 2.3%[59 µM] | . | . | -2.6%
O=C(Cc1ccccc1)NC(C(=O)O)C(O)c1ccc([N+](=O)[O-])cc1 (configuration not stated) | 2.5% | 1.0% | -28.7% | 3.3 | -8.5% | 53.1%
CCc1cc(=O)oc2cc(C)c3c(-c4ccc(F)cc4)coc3c12 | -1.8% | -1.4% | -4.4%[59 µM] | . | . | 6.6%
Cc1ccc(CCNC(=O)c2sc3nc4n(c(=O)c3c2C)CCC4)cc1 | -35.8% | ? | 22.3% | -6.9 | 10.6µM* | 5.1%
Cc1ccc(NC(=O)C2C3C=CC(O3)C2C(=O)O)cc1C (configuration not stated) | 89.1µM* | -9.6% | 2.8%[0.501 µM] | -1.0 | 4.1% | 32.8%
N#Cc1c(C(F)(F)F)cc(=O)n2c1[nH]c1ccccc12 | -0.9% | 12.6% | -1.2% | -20.5 | 21.2µM* | 10.1%
c1nnc(NC2=NCCC2)s1 | -3.8% | 8.91µM* | ? | 1.4 | -9.3% | -6.2%
O=C(Cn1cc(S(=O)(=O)Cc2ccc(F)cc2)c2ccccc21)NCc1ccccc1Cl | 0.9% | -27.7% | -6.5%[59 µM] | . | . | 17.4%
Cc1nnc(NC(=O)c2nc(S(=O)(=O)Cc3ccccc3C)ncc2Cl)s1 | 56.2µM* | ? | ? | -17.8 | ? | 32.7%
NS(=O)(=O)Nc1ccccc1Br | . | -12.4% | . | . | . | 15.0%
Cc1ccc(-c2noc(COc3ccccc3C)n2)cc1 | 274.6% | 161.7% | 35.5%[12.7 µM] | 23.9 | -2.9% | 279.4%
COc1cc2c(cc1OC)CN(CC(=O)Nc1ccc(F)cc1)C(C(=O)O)C2 (configuration not stated) | 79.4µM* | -30.3% | ? | 2.2 | -8.8% | 32.7%
N#CC1=C(N)SC(N)=C(C#N)C1c1cccc(O)c1 | ? | ? | ? | . | -4.9% | 4.1%
Oc1ccccc1/C=N/n1cnnc1 | 8.9% | 79.4µM* | 50.1µM* | 2.7 | 2.5% | 12.5%
CC(=O)Nc1ccc(S(=O)(=O)Nc2nnc(C3CCCCC3)s2)cc1 | 7.3% | -9.3% | ? | -12.7 | 23.8µM* | -7.3%
C/C(=N\NC(=O)c1ccc(F)cc1)c1ccccn1 | 10µM* | 35.5µM* | ? | 3.0 | 2.3% | 30.2%
